Screening data from PubChem.
TWEAK Fn14 block: inhibitors of TWEAK-Fn14 signaling, primary screen, luciferase reporter cells, uHTS; TWEAK-stimulated Fn14 reporter cells, luciferase luminescence, 8 h; inhibition, % at 10 µM; 360,000 compounds, 2% hits; AID 1159606, 2016; in the data active = inhibition above about 50%
TRAIL sens C8: viability loss with TRAIL in NB7+C8 cells, primary screen, TRAIL sensitizer project, cell-based, ATPlite luminescence. 360,000 compounds, 1% hits. inhibition (viability loss, TRAIL sensitization), % at 10 µM;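 active = compounds causing at least 50% loss of cell viability in the single-dose screen, relative to plate controls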
TROY NFkB inh: inhibitors of TROY-driven NF-kB signaling, primary screen, Q293 LMP1-TROYcd cells, NF-kB luciferase, uHTS; 360,000 compounds, 0.98% hits; Q293 LMP1-TROYcd NF-kB luciferase reporter, 4 h; AID 1347056, 2019; inhibition, % at 10 µM;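 active = compounds whose plate-normalised and pattern-corrected inhibition of the luciferase reporter signal at the single screening dose is 50% or more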
aSyn UTR inh: MLPCN primary screen, SNCA 5' untranslated region; alpha-synuclein 5'UTR reporter, inhibitor activity; inhibition, % (tested at 7.5 µM); 300,000 compounds, 0.82% hits; AID 1813, 2009; in the data active = inhibition above about 60%;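 note: H4 neuroglioblastoma cells stably carrying SNCA 5'UTR luciferase fusion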
HIF-2a block: HIF-2a reporter inhibitors, primary screen, luminescence, 786-0 RCC cells. 360,000 compounds, 0.72% hits. inhibition, % at 18.8 µM. AID 624352, 2012. 786-0 RCC cells HIF-2a reporter, luciferase luminescence, overnight;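 active = inhibition of the luminescence signal of 40% or more relative to plate controls, in a single-dose primary screen at 18.75 µM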
HSP90 inh: HSP90 inhibitors, primary screen, cell lysate, luminescence. AID 1789, 2009. Rabbit reticulocyte lysate, luciferase refolding luminescence, 3 h. Heat shock protein HSP 90 (rabbit reticulocyte lysate; luciferase refolding). inhibition, % at 5.6 µM. 290,000 compounds, 0.91% hits;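 active = inhibition above the screen-wide mean plus 3 SD, computed separately per campaign, cut at about 16% in these data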;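 note: inhibitors lower the luminescence because luciferase stays unfolded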
Of the large screens only hits and unclear results are named; the others gave an inactive call. Only some compounds are listed: those with a hit (about 3.9% of all), similar ones and a draw of the others.

COC(=O)c1ccccc1NC(=O)c1nc(S(=O)(=O)Cc2ccccc2)ncc1Cl	TWEAK Fn14 block 76, TRAIL sens C8 95, TROY NFkB inh 58
Cc1cc(N2CCCCC2)n2ncc(-c3ccc(Cl)cc3)c2n1	TWEAK Fn14 block 74, TROY NFkB inh 70
Cc1ccc(NC(=O)c2ncn(CCCN3CCN(c4ncccn4)CC3)n2)cc1C	none (no result: aSyn UTR inh, HSP90 inh)
CC1CN(CCCCSc2ccc(Cl)cc2)CC(C)O1 (configuration not stated)	TWEAK Fn14 block 90
O=C(CN1C2CCCC1CC(NC(=O)c1ccccc1)C2)Nc1ccccc1C(F)(F)F (configuration not stated)	TROY NFkB inh 51
COc1ccc(Nc2cc3n(c(=O)n2)CCc2cc(OC)c(OC)cc2-3)c(C)c1	aSyn UTR inh 80
Cc1sc2ncnc(SCC(=O)N3CCC(c4noc5ccc(F)cc45)CC3)c2c1C	none (no result: aSyn UTR inh)
Cc1cc(Nc2nc(Cl)c(Cl)cc2Cl)n(-c2ccccc2)n1	HSP90 inh 26
CC(=O)Nc1ccc(NC(=O)C2CC(=O)N(Cc3ccccc3)C2)cc1 (configuration not stated)	none
COC(=O)c1c(-c2ccc3ccccc3c2)csc1NC(=O)Cc1ccc(OC)c(OC)c1	TWEAK Fn14 block 65.3
CCC(C)n1ncn(-c2ccc(N3CCN(c4ccc(OCC5COC(Cn6cncn6)(c6ccc(Cl)cc6Cl)O5)cc4)CC3)cc2)c1=O (configuration not stated)	aSyn UTR inh 100
COc1ccc(C(C)(C)C)cc1NC(=O)COc1ccc(-c2nnco2)cc1	none (no result: aSyn UTR inh, HSP90 inh)
C[C@]12CCC(O)CC1=CCC1C2CC[C@]2(C)/C(=N\NC(N)=S)CCC12 (some centres not stated)	TWEAK Fn14 block 94
Cc1cc(O)c(C(=O)/C=C/c2ccccc2)c(=O)o1	none
CN(CC(=O)N1CCCCCC1)S(=O)(=O)c1ccc(Br)cc1	none
CC(=O)c1sc(NC(=O)C2(F)C(F)(F)C(F)(F)C(F)(F)C(F)(F)C2(F)F)nc1C	TWEAK Fn14 block 65, TROY NFkB inh 62
COc1cccc(CC(=O)OCC(=O)N(C)CC(=O)Nc2ccccc2Cl)c1	none (no result: aSyn UTR inh, HSP90 inh)
CCOc1ccccc1NC(=O)/C(C#N)=C/c1c(C)nn(-c2ccc(F)cc2)c1Cl	none
Cc1cccc(C(=O)Nc2ccc(C(=O)Nc3ccc(O)cc3)cc2)c1	TRAIL sens C8 68
COCCNC(=O)C1(C)CCCN(CCC(=O)c2ccc(Br)cc2)C1 (configuration not stated)	none (no result: aSyn UTR inh, HSP90 inh)
Cc1c(C(=O)Nc2ccc(Br)cc2)cnn1C	none
CCOC(=O)C1CCCN(C(=O)c2ccc(OC(C)=O)cc2)C1 (configuration not stated)	none
Cc1nc(Nc2ccc(Cl)c(Cl)c2)sc1C(/C=C/c1ccc2c(c1)OCO2)=NNc1ccc([N+](=O)[O-])cc1[N+](=O)[O-]	none (no result: aSyn UTR inh, HSP90 inh)
CCOC(=O)N1CCC(Nc2c(-c3ccccc3)c(=O)c2=O)CC1	none
COc1cc(NC(=O)c2ccccc2Cl)c2ncccc2c1	none
Cc1nc2ccccc2n1CCOc1ccccc1	none
O=c1[nH]c(N/N=C\c2ccc3c(c2)OCO3)nc2ccccc12	TRAIL sens C8 52.5
C[n+]1c2n(c3ccccc31)N=C(c1cc(C(C)(C)C)c(O)c(C(C)(C)C)c1)CS2	TWEAK Fn14 block 88, TROY NFkB inh 57, aSyn UTR inh 68
CCOC(=O)[C@]12CCCC=C1N(Cc1ccco1)C(=O)[C@H](CC(=O)NCC13CC4CC(CC(C4)C1)C3)C2	none (no result: aSyn UTR inh, HSP90 inh)
COC(=O)[C@]12CCCCC=C1N(Cc1ccc3c(c1)OCO3)C(=O)[C@H](CC(=O)N1CCN(C(=O)c3ccco3)CC1)C2	none (no result: TWEAK Fn14 block, TROY NFkB inh, aSyn UTR inh, HSP90 inh)
Cc1ccc(NC(=O)c2csc(-c3ccccc3)c2C)cc1	TWEAK Fn14 block 81, TRAIL sens C8 81, TROY NFkB inh 74, HSP90 inh 34 (no result: aSyn UTR inh)
CCCC(=O)N1CCC1(C)C(=O)Nc1ccc(-n2cccc2)cc1 (configuration not stated)	none (no result: aSyn UTR inh, HSP90 inh)
C=CCNC(=O)NC(=O)COC(=O)c1ccccc1Sc1ccc(C(F)(F)F)cc1[N+](=O)[O-]	none
CC1(C)CC(=O)C=C(NNC(=O)c2ccccc2O)C1	TRAIL sens C8 71
NNC(=O)c1[nH]c2ccccc2c1-c1ccccc1	aSyn UTR inh 95.7
CCCCCNC(=O)C(c1ccnc2ccccc12)n1c(=O)c(-c2ccccc2)nc2ccccc21 (configuration not stated)	none (no result: TWEAK Fn14 block, TROY NFkB inh, aSyn UTR inh, HSP90 inh)
CC1(C)Cc2c(C#N)c(SCCOc3ccccc3)nc(N3CCOCC3)c2CO1	TWEAK Fn14 block 53
O=C(O)c1ccccc1C(=O)Nc1cccc([N+](=O)[O-])c1	none
CC1CCN(c2ccc(-c3ccc(NC(=O)C(F)(F)F)cc3)nn2)CC1	TWEAK Fn14 block 62, TRAIL sens C8 89, aSyn UTR inh 71
c1ccc(-c2cn3nc(-c4ccccc4)sc3n2)cc1	TWEAK Fn14 block 86.0, TRAIL sens C8 85.3, TROY NFkB inh 61.3, aSyn UTR inh 101.4 (no result: HSP90 inh)
CCCc1nc(NCc2ccco2)c(C#N)c2c1COC(C)(C)C2	TWEAK Fn14 block 73.9 (no result: TROY NFkB inh)
Cc1ccc(NS(=O)(=O)c2cc([N+](=O)[O-])ccc2NNC(=S)Nc2cc(C)ccc2C)c(C)c1	TWEAK Fn14 block 68, TROY NFkB inh 53
COc1ccc(Br)cc1/C=N/Nc1cccc(C(=O)O)c1	none
CC(C)n1c(/C=C/c2ccccc2)nc2ccccc21	TRAIL sens C8 51.6
Cc1cc(NC(=O)c2cccc(S(=O)(=O)N3CCCCCC3)c2)n(-c2ccccn2)n1	TWEAK Fn14 block 52
Cc1cccc(N(C)S(=O)(=O)c2ccc(-c3cnc(C4CC4)o3)cc2)c1	aSyn UTR inh 97
CCOC(=O)C1CCCN(C(=O)C(C)(C)Oc2ccc(Cl)cc2)C1 (configuration not stated)	TWEAK Fn14 block 86
CC1=NNC(=O)/C1=C\c1cn(-c2ccccc2)nc1-c1ccc(F)cc1	TWEAK Fn14 block 100, TRAIL sens C8 86, TROY NFkB inh 75, HIF-2a block 94
COc1ccc(NC(=O)Nc2cc(C)ccn2)cc1	TRAIL sens C8 58.9 (no result: aSyn UTR inh, HSP90 inh)
CCN1C(=O)/C(=C/c2nc3ccccc3c(=O)n2-c2ccccc2)c2ccccc21	TWEAK Fn14 block 58
CCOC(=O)[C@]12CCCC=C1N(Cc1ccco1)C(=O)[C@H](CC(=O)N1CCOCC1)C2	none (no result: aSyn UTR inh, HSP90 inh)
COc1ccc(-c2cc(=O)c3cc(O)ccc3o2)cc1	none
Cc1cccc(Nc2nc(N)nc(CSc3nccc(C)n3)n2)c1	none
COc1ccc(C(=O)N/N=C/c2ccccn2)cc1OC	none
CC(C)n1ncc2c(C(=O)NCC(=O)Nc3ccccc3Br)cc(C3CC3)nc21	none (no result: aSyn UTR inh, HSP90 inh)
O=C(COc1cc(F)ccc1[N+](=O)[O-])Nc1ccc2c(c1)OCO2	none (no result: aSyn UTR inh, HSP90 inh)
CCOc1ccc(C(=O)CN2C(=O)NC3(CCCc4ccccc43)C2=O)cc1 (configuration not stated)	none (no result: aSyn UTR inh, HSP90 inh)
COC(=O)c1ccc(N=NNc2ccc(C(=O)OC)cc2)cc1	HSP90 inh 16.2
O=c1c(-c2cc3ccccc3[nH]2)nc2ccccc2n1C(CCc1ccccc1)c1nc2ccccc2[nH]1 (configuration not stated)	none (no result: TWEAK Fn14 block, TROY NFkB inh, aSyn UTR inh, HSP90 inh)
